Most compounds without a hit are left out; they make up all but 2.7% or so of the library.
ATG4B inhibitor: ATG4B (human) cysteine protease inhibition; Q9Y4P1; ATG4B cleavage of LC3-PLA2, NBD-HPC fluorescence, 1 h; inhibition, % at 8.33 µM; actives 0.51% (n = 340,000); AID 504462; in the data active means inhibition above about 40%
NRP1-CendR mod: alters CendR peptide binding to human NRP-1 | inhibition, % at 25 µM | FAM-RPARPAR peptide binding to NRP-1, fluorescence polarization | O14786 | actives 0.85% (n = 360,000);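 active means inhibition or corrected inhibition above about 18%, plus a signal ratio from 0.5 to 1.5, limit read from the data, passing the limit was not always enough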
SKN-1 inh: inhibitors of C. elegans SKN-1; C. elegans VP596 Pgst-4::GFP/RFP ratio, acrylamide-induced, 24 h; inhibition, % at 21.8 µM; actives 0.49% (n = 360,000); AID 624304;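 active means interference check ratio from 0.5 to 1.5 plus GFP to RFP signal ratio inhibition reaching or exceeding a fixed threshold, cut at about 30% in these data, passing the limit was not always enough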
MPTP block: permeability transition pore inhibition | isolated mouse mitochondria, Ca2+ swelling absorbance, 30 min | inhibition, % at 10 µM | actives 1.4% (n = 360,000) | AID 602449;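 active means inhibition of 50% or more, scaled per plate between neutral and stimulator controls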;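 further: 0% = DMSO wells given calcium and 100% = 1 mM EGTA wells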
CFTR F508del cor: correctors of CFTR F508del function in bronchial epithelial cells | CFBE cells, YFP halide quenching; stimulated with forskolin plus potentiator P3; % fluorescence drop versus neutral controls | activity (quench increase), % at 7.58 µM | actives 0.36% (n = 350,000) | AID 720511;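 active means mean added fluorescence quench of at least 8% versus neutral control, with both replicates also reaching 8%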;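 further: cells transiently co-express mutant CFTR-F508del with the halide-sensitive YFP; corrector assay measuring rescue of mutant channel to the surface after 24 h compound exposure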
Numbers without * were called inactive; · = no result shown.

SMILES	ATG4B inhibitor	NRP1-CendR mod	SKN-1 inh	MPTP block	CFTR F508del cor
CN1CCC(NC(=O)Nc2cccc(C(F)(F)F)c2)CC1	-2	9	-10	3	3
O=C(CN1C(=O)NC2(CCCC2)C1=O)Nc1cc(S(=O)(=O)N2CCOCC2)ccc1OCC(F)(F)F	4	8	40*	-1	1
Cc1ccc(S(=O)(=O)N(C)C[C@H]2Oc3ncc(-c4ccncc4)cc3C(=O)N([C@@H](C)CO)C[C@H]2C)cc1	·	·	·	·	-2
CC1(C)CC(=O)c2cnc(N3CCc4ccccc43)nc2C1	-2	28*	3	1	0
Cc1ccc(N=C/C(C(=O)C(F)(F)F)=C(\O)c2ccco2)cc1Cl	-7	-5	57*	0	·
CNC(=O)CC1C(=O)N(c2ccc(F)cc2)C(=S)N1NC(=O)c1ccc(Cl)cc1 (stereo not drawn)	-3	12	-4	1	8.0*
Cc1nn(Cc2ccccc2)c(Cl)c1C(=O)OCc1nnc(-c2ccc(Cl)cc2)o1	-8	38*	-6	-2	·
CCOc1ccccc1NC(=O)Cn1c(=O)oc2cc(Cl)ccc21	-2	-14	35*	-1	-1
Cc1nc2ccc3nc(NC(=O)c4ccc5c(c4)OCCO5)sc3c2s1	7	-17	7	1	·
C[C@H](CO)N1C[C@H](C)[C@@H](CN(C)C(=O)Nc2ccc3c(c2)OCO3)Oc2ncc(-c3ccccc3)cc2C1=O	·	·	·	·	-1
Cc1cc(C(=O)NNC(=O)c2ccc(Cl)c(S(N)(=O)=O)c2)c(C)o1	-4	11	6	0	8.7*
Cc1ccc(S(=O)(=O)N(C)C[C@@H]2OCCCC[C@H](C)Oc3ccc(NC(=O)Nc4cccc5ccccc45)cc3C(=O)N([C@H](C)CO)C[C@@H]2C)cc1	·	·	·	·	-7
CC(=O)Nc1ccccc1OCC(=O)N(Cc1ccccc1)C(C)C	-4	38*	0	0	·
CCCC(=O)Nc1nc(-c2ccc(Cl)s2)cs1	3	9	22	-2	4
c1ccc2nc(-c3nc4ccccc4o3)ccc2c1	4	-14	80*	-1	·
COc1ccc(N=C2C(=Nc3ccc(OC)cc3)N(c3ccc(OC)cc3)C(=S)N2C(=O)c2ccc(OC)cc2)cc1	1	-10	30	3	·
CCCCCCCCCCCCN1[C@@H](CC(=O)OC)c2cc(F)ccc2S1(=O)=O	-6	26*	-19	2	1
O=C(NCCCN1CCCCCC1)c1ccc(CS(=O)(=O)Cc2ccccc2F)o1	6	30*	-14	10	·
CO[C@H]1CC[C@@H]2CCN(C)C(=O)[C@H](C)[C@H](OC)CN(C)C(=O)c3cc(C#N)ccc3OC[C@H]1O2	·	·	·	·	2
O=[N+]([O-])c1cc(-c2csc(NCCc3nc4cc(C(F)(F)F)ccc4n3CCCO)n2)ccc1Cl	-1	28*	-12	0	0
O=C(NCc1ccccn1)C1CCN(C2CCN(Cc3cccc(F)c3)CC2)CC1	·	23*	8	0	-1
C[C@H]1CN([C@@H](C)CO)C(=O)c2cc(NC(=O)C3CC3)ccc2O[C@H]1CN(C)S(=O)(=O)c1cccs1	·	·	·	·	0
CCCNC(=O)N1C[C@@H](C)[C@@H](OC)CN(C)C(=O)c2ccc(NS(C)(=O)=O)cc2OC[C@@H]1C	·	·	·	·	-2
CSc1ccccc1NC(=O)COC(=O)CCC(=O)c1ccc(F)cc1	-6	2	1	0	8.1*
C[C@@H]1CN([C@H](C)CO)C(=O)c2cc(NS(=O)(=O)c3cccs3)ccc2O[C@@H](C)CCCCO[C@@H]1CN(C)S(=O)(=O)c1ccccc1	·	·	·	·	1
SMILES	ATG4B inhibitor	NRP1-CendR mod	SKN-1 inh	MPTP block	CFTR F508del cor
O=C(O)c1cccc(CSc2nnc(COc3ccccc3)o2)c1	0	9	-33	-1	·
O=C(NC1CC1)c1ccc(COc2ccc(F)cc2)o1	-6	25*	-11	6	·
Cc1cc(N2CCCC2=O)ccc1S(=O)(=O)NC1CCCCC1	-1	21*	11	1	-3
CC(C)C#Cc1ccc2c(c1)O[C@@H](CN(C)C(=O)c1cccnc1)[C@@H](C)CN([C@H](C)CO)S2(=O)=O	·	·	·	·	-3
Cc1cc(C)cc(OCCCn2ccnc2)c1	-3	27*	4	2	-1
O=C(NCc1ccc(F)cc1)C1CCN(S(=O)(=O)c2ccc(Br)s2)CC1	20	30*	-1	4	1

Source: PubChem
